In all, about 5,500 compounds went through this assay and about 2,000 (36%) were called active. Another 18% or so got no clear call; they are omitted. No stated cut-off is given here; in the data, active means normalized growth mostly below about 0.91 (no sharp cut-off); inconclusive means no clear call, values can overlap the other calls; inactive means mostly above about 0.92. The list shows a part of the results.
Test: chemical genetic growth profiling, strain panel (AID 1159580);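 further: tested at 20 µM; growth read once vehicle control cultures reached saturation at 30 °C; 1 = growth at the plate median or of vehicle wells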
Details: growth OD
[1] = S. cerevisiae deletion strains, locus YDR150W, strain NUM1, stronger effect = lower value
[2] = S. cerevisiae deletion strains, locus YHR030C, strain SLT2, stronger effect = lower value
[3] = S. cerevisiae deletion strains, locus YMR307W, strain GAS1, stronger effect = lower value
[4] = S. cerevisiae deletion strains, locus YNL153C, strain GIM3, stronger effect = lower value
[5] = S. cerevisiae deletion strains, locus YNL322C, strain KRE1, stronger effect = lower value
[6] = S. cerevisiae deletion strains, locus YPL241C, strain CIN2, stronger effect = lower value

Measured: normalized growth

O=C1CC(Nc2ccccc2)C=C1Nc1ccccc1 (stereo unspecified)
inactive: S. cerevisiae deletion strains, locus YAL013W, strain DEP1, stronger effect = lower value 1.01 | S. cerevisiae deletion strains, locus YBR229C, strain ROT2, stronger effect = lower value 1.03 | S. cerevisiae deletion strains, locus YCL061C, strain MRC1, stronger effect = lower value 1.01 | S. cerevisiae deletion strains, locus YDL101C, strain DUN1, stronger effect = lower value 1.01 | S. cerevisiae deletion strains, locus YDL134C, strain PPH21, stronger effect = lower value 1.02 | [1] 1.02 | S. cerevisiae deletion strains, locus YEL061C, strain CIN8, stronger effect = lower value 1.01 | S. cerevisiae deletion strains, locus YGR078C, strain PAC10, stronger effect = lower value 1.01 | [2] 1.01 | S. cerevisiae deletion strains, locus YHR087W, strain rtc3, stronger effect = lower value 1.02 | S. cerevisiae deletion strains, locus YJR043C, strain POL32, stronger effect = lower value 1.01 | S. cerevisiae deletion strains, locus YJR075W, strain HOC1, stronger effect = lower value 1.03 | S. cerevisiae deletion strains, locus YKL190W, strain CNB1, stronger effect = lower value 1.02 | S. cerevisiae deletion strains, locus YLR039C, strain RIC1, stronger effect = lower value 0.977 | S. cerevisiae deletion strains, locus YLR058C, strain SHM2 (second series), stronger effect = lower value 1.03 | S. cerevisiae deletion strains, locus YLR085C, strain ARP6, stronger effect = lower value 0.968 | S. cerevisiae deletion strains, locus YLR262C, strain YPT6, stronger effect = lower value 1.02 | S. cerevisiae deletion strains, locus YML094W, strain GIM5, stronger effect = lower value 1.01 | S. cerevisiae deletion strains, locus YMR219W, strain ESC1, stronger effect = lower value 1.03 | S. cerevisiae deletion strains, locus YMR263W, strain SAP30, stronger effect = lower value 1 | [3] 1.02 | [4] 1 | S. cerevisiae deletion strains, locus YNL298W, strain CLA4 (second series), stronger effect = lower value 0.979 | [5] 1.01 | S. cerevisiae deletion strains, locus YNR030W, strain Alg12, stronger effect = lower value 1.01 | S. cerevisiae deletion strains, locus YPL055C, strain LGE1, stronger effect = lower value 1.09 | [6] 0.998 | S. cerevisiae deletion strains, locus YPR135W, strain CTF4, stronger effect = lower value 0.966 | S. cerevisiae strains, strain wild type, stronger effect = lower value 1.02

NC(=O)OCC(COC(N)=O)c1ccccc1
inactive: S. cerevisiae deletion strains, locus YAL040C, strain CLN3, stronger effect = lower value 1.03 | S. cerevisiae deletion strains, locus YCL061C, strain MRC1 (second series), stronger effect = lower value 1.01 | [1] 1 | S. cerevisiae deletion strains, locus YDR363W, strain ESC2, stronger effect = lower value 1 | S. cerevisiae deletion strains, locus YER002W, strain NOP16, stronger effect = lower value 0.999 | S. cerevisiae deletion strains, locus YGR229C, strain SMI1, stronger effect = lower value 0.991 | [2] 0.975 | S. cerevisiae deletion strains, locus YHR079C, strain IRE1, stronger effect = lower value 0.991 | S. cerevisiae deletion strains, locus YJL095W, strain BCK1, stronger effect = lower value 0.959 | S. cerevisiae deletion strains, locus YJR066W, strain TOR1, stronger effect = lower value 0.932 | S. cerevisiae deletion strains, locus YLR113W, strain HOG1, stronger effect = lower value 0.99 | [3] 0.985 | [4] 1.04 | S. cerevisiae deletion strains, locus YNL175C, strain NOP13, stronger effect = lower value 0.999 | S. cerevisiae deletion strains, locus YNL183C, strain NPR1, stronger effect = lower value 0.945 | S. cerevisiae deletion strains, locus YNL197C, strain WHI3, stronger effect = lower value 1 | S. cerevisiae deletion strains, locus YNL224C, strain SQS1, stronger effect = lower value 1.03 | [5] 1.02 | S. cerevisiae deletion strains, locus YOR083W, strain WHI5 (second series), stronger effect = lower value 1.02 | S. cerevisiae deletion strains, locus YOR231W, strain MKK1, stronger effect = lower value 0.976 | [6] 1.01 | S. cerevisiae deletion strains, locus YPL256C, strain CLN2, stronger effect = lower value 0.976

— PubChem BioAssay AID1159580 (chemical genetic matrix, 2015)
